In PubChem BioAssay (NCI):
The panel holds about 79,000 compounds, 15% with a hit somewhere; the sample as a whole holds those more often. Active and inactive are the calls of the source. Cut-off read from the data, not from the text of the source: active = growth inhibition above about 70%; inactive = the rest.

Test: NCI Yeast Anticancer Drug Screen. Data for the mec2-1 strain (AID 157)
Conditions: S. cerevisiae mec2-1 strain, at 50.0 µM (retest, dose inferred, filed as 5.0), stronger effect = higher value
Summary of the method: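 Using mec2-1 yeast: add compound, measure growth, express inhibition versus vehicle-treated cultures.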

| Compound | growth inhibition |
| --- | --- |
| Nc1ncnc(N2CCOCC2)c1N | 0% (inactive) |
| CN(C)c1ccc2c(NCCCCCCNc3ccnc4cc(N(C)C)ccc34)ccnc2c1 | 97% (active) |
| CC(C)N=Cc1cc(Br)cc(Br)c1O.CC(C)N=Cc1cc(Br)cc(Br)c1O.[Co] | 99% (active) |
| O=C1c2ccc(O)cc2C(=O)c2c1ccc(O)c2O | 95% (active) |
| COc1cc2c[n+](C)c3c4cc(OC)c(OCc5ccccc5)cc4c(OCc4ccccc4)cc3c2cc1OC | 93% (active) |
| O=C(Nc1ccc(Cl)cc1)OCC1C2C=CC(C2)C1CO (stereo not given) | 97% (active) |
| Cn1nc(-c2ccccc2NC(=O)C(F)(F)F)c(=O)n(C)c1=S | 21% (inactive) |
| OCc1c2c(cc3c1CC1(C3)Cc3cc4c(c(CO)c3C1)CCC4)CCC2 | 97% (active) |
| O=C(C[n+]1ccccc1)N=N/C(C(=O)Nc1c(Cl)c(O)c2ccccc2c1O)=C1/C(=O)Oc2cc(O)ccc2C1=O | 98% (active) |
| Cc1cc(Cl)c(O)c(-c2cc(-c3ccccc3O)c(C#N)c(N)n2)c1 | 80% (active) |
| CCCCNc1ncc(OCC)c(NCCCC)n1 | -44% (inactive) |
| C#CCCCCCOC(=O)c1cc([N+](=O)[O-])cc([N+](=O)[O-])c1 | 99% (active) |
| C=C(C)C1(C(=O)OCC(Cl)(Cl)Cl)NC(=O)C(NC(=O)COc2ccccc2)=CO1 (stereo not given) | 68% (inactive) |
| Cc1ccc(SCC#CC#CCS(=O)c2ccc(C)cc2)cc1 (stereo not given) | 99% (active) |
| CCCCCCCCCCCCCCCC1C(N)C(=O)N(C)N1C (stereo not given) | 97% (active) |
| O=c1c(O)cc2c(O)oc3c(=O)c(O)c(O)c4c(O)oc1c2c43 | 93% (active) |
| CCCCN(CCCC)CCNc1ccc(NS(=O)(=O)c2ccccc2)c2sc3ccccc3c(=O)c12 | 95% (active) |
| CCOC(=O)CC(N)CC(=O)OCC | -49% (inactive) |
| O=c1cc(Cl)c(Cl)nn1-c1ccccc1 | 75% (active) |
| CC(=O)Nc1ccc(-c2ccccc2)cc1[N+](=O)[O-] | 0% (inactive) |

| Compound | growth inhibition |
| --- | --- |
| O=C1OC(c2ccccc2)N/C1=C\c1ccc2c(c1)OCO2 (stereo not given) | 20% (inactive) |
| CCOc1c(N=Nc2ccc(Cl)cc2)c(-c2ccccc2)nn1C(=S)S | 89% (active) |
| BrCN(CBr)c1ccc2c(c1)Cc1cc(Br)ccc1-2 | -4% (inactive) |
| COc1cc(NCCCCCCCC2CCCCN2)c2ncccc2c1 (stereo not given) | 96% (active) |
| Cc1cc(Br)cc(C)c1NC(=O)C(=O)C(C(=O)c1ccc2ccccc2c1)C1OC(=O)c2ccccc21 (stereo not given) | 19% (inactive) |
| O=Cc1cc2c(s1)C(=O)c1sccc1C2=O | 99% (active) |
| C=C1CC2(CC(C(C)C)CCC2C)OC1=O (stereo not given) | 52% (inactive) |
| CCSC(=Nc1nc2ccc(NC(C)=O)cc2s1)SCC | 97% (active) |
| CCOc1ccc2c(c1)n([O-])c1cc(Br)ccc1[n+]2=O | 85% (active) |
| CCCCC(CCCC)=NNC(=S)SC | 62% (inactive) |
| COc1ccc2c(c1)CCc1c(CO)c(COC(=O)NC(C)C)n(C)c1-2 | 91% (active) |
| CSc1cc2c(cc1N)Cc1ccccc1-2 | 88% (active) |
| O=C1C=C(c2ccccc2)OC(c2ccccc2)C1 (stereo not given) | -59% (inactive) |
| CCOc1ccc2nc([NH-])sc2c1.CCOc1ccc2nc([NH-])sc2c1.[Cl][Pt+2][Cl] | 4% (inactive) |
| Cc1nc2c(Cl)nc(Cl)nc2s1 | 98% (active) |
| Cc1cc(O)n(Cc2ccccc2)c(=O)c1 | -36% (inactive) |
| NCCC1=CCCCC1 | 97% (active) |
| CCOC(=O)/C(=C\n1c(=O)sc2ccccc21)C(=O)c1ccccc1 | 55% (inactive) |
| Cc1ccc(S(=O)(=O)Nc2ccccc2C=O)cc1 | 69% (inactive) |
| CC1COC(c2cn[nH]c2C(N)=O)C1O (stereo not given) | 15% (inactive) |
